# According to PubChem BioAssay (Tox21):
# Inconclusive results are not listed. Entries that show only a call come without a potency. The source made the active and inactive calls. Calls come from the whole dose curve; as a rule, active = well fitted curve in the direction sought with a large enough effect in the repeat runs; inconclusive = weak or mixed curves; inactive = no such curve, though single readings can be large; an effect the other way counts as inactive or inconclusive.
# Assay: qHTS assay to identify small molecule agonists of the retinoic acid receptor (RAR) signaling pathway (AID 1159553)
# Details: C3RL4 RARE luciferase reporter, agonist, 6 h; series mostly up to 73.3 µM
# Procedure, shortened: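 Cell line C3RL4, RARE luciferase reporter. Treatment: compounds in DMSO, 6 hr, 37 C, 5% CO2, after overnight plating. Detection: luminescence, 30 min RT after reagent.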
# Potency is the fitted concentration of half-maximal effect.
row,SMILES,Potency
1,Nc1ccc(S(=O)(=O)NCc2ccccc2)cc1,inactive
2,CC(C)(C)S,inactive
3,CCCCOC(=O)CCCCC(=O)OCCCC,inactive
4,CC(C)(C(=O)c1cccnc1)c1cccnc1,inactive
5,O=C(O)CCS,inactive
6,CC(C)C(=O)OCCOc1ccccc1,inactive
7,CCC(=O)OCc1ccc(OC)cc1,inactive
8,CC(=O)c1ccc[nH]1,inactive
9,CCCCCCCCCCCSCC(=O)O,inactive
10,CC1=CC[C@@]23C[C@@H]1C(C)(C)[C@@H]2CC[C@H]3C,inactive
11,C=Cc1ccc(OC(C)=O)cc1,inactive
12,C1CCCCC1,inactive
13,O=C(O)c1cccc(Oc2ccccc2)c1,inactive
14,O=C1[C@@H]2[C@H]3CC[C@H](C3)[C@@H]2C(=O)N1CCCCN1CCN(c2ncccn2)CC1,inactive
15,CC(C)COC(=O)COc1cc(Cl)c(Cl)cc1Cl,inactive
16,CCCC(=O)OC(=O)CCC,inactive

row,SMILES,Potency
1,COc1cc(S(=O)(=O)Nc2ccccc2)c(OC)cc1N,inactive
2,Cc1cc([N+](=O)[O-])ccc1N,inactive
3,CC(=O)OCC1=C(C(=O)O)N2C(=O)[C@@H](NC(=O)CSc3ccncc3)[C@H]2SC1,inactive
4,Oc1cccc2[nH]ccc12,inactive
5,Cc1ccc(N(CCO)CCO)cc1,inactive
6,CC(=O)OCC(C)C,inactive
7,O=C(O)CCC(=O)OC[C@@H](NC(=O)C(Cl)Cl)[C@H](O)c1ccc([N+](=O)[O-])cc1,inactive
8,Nc1ccc(F)cc1,inactive
9,CSCC[C@H](NC(=O)[C@H](Cc1c[nH]c2ccccc12)NC(=O)CCNC(=O)OC(C)(C)C)C(=O)N[C@@H](CC(=O)O)C(=O)N[C@@H](Cc1ccccc1)C(N)=O,inactive
10,CC(C(=O)O)c1ccc(C(=O)c2cccs2)cc1 (configuration not stated),inactive
11,O=C1c2ccccc2C(=O)c2c(O)ccc(O)c21,inactive
12,CC(C)N(C)C,inactive
13,C=CC(=O)O,inactive
14,CCC(Cl)CC(Cl)C(Cl)C(Cl)C(Cl)C(C)Cl (configuration not stated),0.133 µM (active)
15,CCN(CC)CCOC(=O)C(c1ccccc1)c1ccccc1,inactive

# Assay: qHTS assay to identify small molecule antagonists of the estrogen related receptor (ERR) signaling pathway from Tox21 library - cell viability counter screen (AID 1224834); note: nearly all actives have a fitted effect of over 30% in size
# Details: ERR reporter cells viability, CellTiter-Fluor, 17.5 h; series mostly up to 92.4 µM
# Procedure, shortened: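 Viability readout (CellTiter-Fluor fluorescence, 30 min at 37 C) multiplexed with the ERR assay; cells treated 17.5 h at 37 C with compounds delivered in DMSO.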
row,SMILES,Potency
1,Nc1ccc(S(=O)(=O)NCc2ccccc2)cc1,inactive
2,Cc1cccc(C)c1NC(=O)c1cc(S(N)(=O)=O)c(Cl)cc1O,inactive
3,CC(C)(C)S,inactive
4,CCN(CC)C(=O)/C(C#N)=C/c1cc(O)c(O)c([N+](=O)[O-])c1,26.6 µM (active)
5,CCCCOC(=O)CCCCC(=O)OCCCC,inactive
6,CC(C)(C(=O)c1cccnc1)c1cccnc1,inactive
7,CC(C)Cc1ccc(CC(=O)O)cc1,inactive
8,O=C(O)CCS,inactive
9,CC(C)C(=O)OCCOc1ccccc1,inactive
10,CCC(=O)OCc1ccc(OC)cc1,inactive
11,CC(=O)c1ccc[nH]1,inactive
12,Nc1nc(-c2ccc([N+](=O)[O-])cc2)cs1,inactive
13,CCCCCCCCCCCSCC(=O)O,inactive
14,CC1=CC[C@@]23C[C@@H]1C(C)(C)[C@@H]2CC[C@H]3C,inactive
15,C=Cc1ccc(OC(C)=O)cc1,inactive
16,C1CCCCC1,inactive

row,SMILES,Potency
1,O=C(O)c1cccc(Oc2ccccc2)c1,inactive
2,O=C1[C@@H]2[C@H]3CC[C@H](C3)[C@@H]2C(=O)N1CCCCN1CCN(c2ncccn2)CC1,inactive
3,CC(C)COC(=O)COc1cc(Cl)c(Cl)cc1Cl,inactive
4,CCCC(=O)OC(=O)CCC,inactive
5,COc1cc(S(=O)(=O)Nc2ccccc2)c(OC)cc1N,inactive
6,Cc1cc([N+](=O)[O-])ccc1N,33.9 µM (active)
7,CC(=O)OCC1=C(C(=O)O)N2C(=O)[C@@H](NC(=O)CSc3ccncc3)[C@H]2SC1,inactive
8,COc1ccc(CCN(C)CCCN2CCc3cc(OC)c(OC)cc3CC2=O)cc1OC,inactive
9,Oc1cccc2[nH]ccc12,inactive
10,Cc1ccc(N(CCO)CCO)cc1,inactive
11,CC(=O)OCC(C)C,inactive
12,O=C(O)CCC(=O)OC[C@@H](NC(=O)C(Cl)Cl)[C@H](O)c1ccc([N+](=O)[O-])cc1,inactive
13,Nc1ccc(F)cc1,inactive
14,CSCC[C@H](NC(=O)[C@H](Cc1c[nH]c2ccccc12)NC(=O)CCNC(=O)OC(C)(C)C)C(=O)N[C@@H](CC(=O)O)C(=O)N[C@@H](Cc1ccccc1)C(N)=O,inactive
15,CC[C@H]1OC(=O)[C@H](C)[C@@H](O[C@H]2C[C@@](C)(OC)[C@@H](O)[C@H](C)O2)[C@H](C)[C@@H](O[C@@H]2O[C@H](C)C[C@H](N(C)C)[C@H]2O)[C@](C)(O)C[C@@H](C)C(=O)[C@H](C)[C@@H](O)[C@]1(C)O,inactive
